Consider 134 sequences from a collection of fitness landscapes (doi:10.1038/s41467-024-54723-y).

The full ranking holds about 18,000 sequences; the median of “TetR repression strength (sort-seq, GFP reporter)” is about 0.23, and the highest 2% start at about 0.68. Only a selection was taken, and the highest values are over-represented in it overall.

Sequence of TetR (class B, Tn10) (P04483 whole entry): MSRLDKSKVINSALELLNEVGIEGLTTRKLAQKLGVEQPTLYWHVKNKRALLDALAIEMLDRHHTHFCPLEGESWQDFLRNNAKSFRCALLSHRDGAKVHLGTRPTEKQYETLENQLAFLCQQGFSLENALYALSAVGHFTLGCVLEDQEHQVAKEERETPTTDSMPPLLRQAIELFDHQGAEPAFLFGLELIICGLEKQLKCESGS

This experiment concerns the target TetR (class B, Tn10) (UniProt P04483). Nature of the experiment: TetR repression strength (sort-seq, GFP reporter) (relative to tetO2 = 1); higher = stronger repression. As to conditions: E. coli. In a few lines: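 Repression strength is the top bin index plus one minus the read-weighted mean bin, relative to the unaltered operator's value. A low-copy library in E. coli SIG10-MAX randomized eight operator positions between a constitutive promoter and sfGFP, with TetR expressed constitutively; cells grew 5 h at 37 °C in LB with 50 µg/mL chloramphenicol and 10^6 were FACS-sorted into 13 bins that were each Illumina-sequenced. Three independent transformations were averaged, keeping only members with ≥30 reads in all replicates and CV ≤0.5.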
For the sequence TCCCTATTAGTGGTGGAGA, the TetR repression strength stood at 0.0415.

Consider TCCCTTTCAGTGAGAGAGA, for which the TetR repression strength was determined as 0.566.

Turning to TCCCTTTCAGTTAAGGAGA, the TetR repression strength turned out to be 0.196. Next, TCCCGATGAGTTAGCGAGA: 0.201; TCCCTAGAAGTACTAGAGA: 0.152; TCCCAGAGAGTTAGCGAGA: 0.557. In turn, TCCCCCATAGTCGGCGAGA returned a TetR repression strength of 0.134. Next, TCCCAGGGAGTAGGGGAGA: 0.204; TCCCTGTCAGTGACAGAGA: 0.636; TCCCTGTAAGTCAGCGAGA: 0.494. Next, TCCCGAACAGTGGGGGAGA: 0.367. In turn, TCCCTTTGAGTTTTTGAGA registered a TetR repression strength of 0.506. With TCCCAATCAGTGACAGAGA, the TetR repression strength was determined as 0.723. TCCCCTTCAGTACGAGAGA had a TetR repression strength of 0.251.

TCCCAGTAAGTGGGGGAGA showed a TetR repression strength of 0.196. The same measure for TCCCTTTAAGTTGACGAGA: 0.338.

TCCCCATAAGTCCTTGAGA returned a TetR repression strength of 0.415. The same measure for TCCCTCACAGTGATAGAGA: 0.513; for TCCCGAACAGTGGGAGAGA: 0.231; for TCCCGCTGAGTAATGGAGA: 0.218. Next, TCCCAGATAGTCGCGGAGA: 0.108; TCCCGAAGAGTTGTTGAGA: 0.233; TCCCAGTGAGTGCGCGAGA: 0.286. The same measure for TCCCGGAAAGTCTGGGAGA: 0.153. In turn, TCCCGACTAGTTAGCGAGA came in with a TetR repression strength of 0.682.

TCCCAAAGAGTGGTAGAGA yielded a TetR repression strength of 0.164. With TCCCTATGAGTGGCCGAGA, the TetR repression strength turned out to be 0.402. In turn, TCCCCGTGAGTTGGAGAGA had a TetR repression strength of 0.319.

For the sequence TCCCCAAGAGTAGATGAGA, the TetR repression strength was 0.739.

TCCCTATAAGTGAGGGAGA: the TetR repression strength came to 0.237. The same measure for TCCCCTTAAGTGTATGAGA: 0.348. Next, TCCCGGGCAGTCGTCGAGA: 0.311.

TCCCGCGTAGTGGTTGAGA registered a TetR repression strength of 0.826.

The sequence TCCCACAGAGTATGTGAGA had a TetR repression strength of 1.24. Sequence TCCCTTTAAGTCGACGAGA gave a TetR repression strength of 0.285. As to TCCCTTTGAGTAAATGAGA, the TetR repression strength was 0.33. Next, TCCCGGAGAGTGCTGGAGA: 1.07; TCCCGTAAAGTTCATGAGA: 1.21; TCCCACATAGTGGTAGAGA: 0.199. As for TCCCTTTTAGTGATAGAGA, the TetR repression strength was found to be 0.512. Turning to TCCCGGAGAGTATCAGAGA, the TetR repression strength turned out to be 0.893.

Take TCCCCATAAGTACAAGAGA: the TetR repression strength amounted to 0.446.

Regarding TCCCAGTCAGTCGGGGAGA, the TetR repression strength was 0.776.

In the case of TCCCCGTGAGTGCATGAGA, the TetR repression strength came to 0.122. Turning to TCCCCGTAAGTTCCTGAGA, the TetR repression strength is 0.231. TCCCGGTAAGTAGGAGAGA registered a TetR repression strength of 0.229. Next, TCCCATCTAGTATCGGAGA: 0.908. As to TCCCACTCAGTTAGGGAGA, the TetR repression strength stood at 0.268.

Sequence TCCCATTTAGTGATCGAGA showed a TetR repression strength of 0. Turning to TCCCGTGGAGTGGCCGAGA, the TetR repression strength turned out to be 0.159. For TCCCTAGAAGTTACTGAGA, the TetR repression strength is 0.18. TCCCGGACAGTATATGAGA returned a TetR repression strength of 0.304. The same measure for TCCCTTGCAGTTACCGAGA: 0.874. Next, TCCCCGAGAGTTGGGGAGA: 0.104.

Sequence TCCCGGGAAGTTACGGAGA yielded a TetR repression strength of 0.707. Turning to TCCCAATCAGTAACGGAGA, the TetR repression strength came to 0.802. Next, TCCCCGGCAGTCGCAGAGA: 0.207; TCCCTTTAAGTGCTGGAGA: 0.3. Next, TCCCATCTAGTCCGTGAGA: 0.174; TCCCTTAAAGTGTTGGAGA: 0.334.

In the case of TCCCTTGCAGTGATCGAGA, the TetR repression strength was determined as 0.654. The same measure for TCCCGAGCAGTAACTGAGA: 0.149; for TCCCGGACAGTTGGTGAGA: 0.421; for TCCCTGTGAGTCTCAGAGA: 0.365.

As to TCCCTCGGAGTGCTTGAGA, the TetR repression strength came out at 0.224. Sequence TCCCTGAAAGTCACGGAGA came in with a TetR repression strength of 0.337. The same measure for TCCCAGGCAGTTGACGAGA: 0.698. On to TCCCGCGAAGTAAGCGAGA, for which the TetR repression strength was found to be 0.151.

In turn, TCCCGTCGAGTAAGTGAGA gave a TetR repression strength of 0.219. For TCCCTATAAGTTGTGGAGA, the TetR repression strength was determined as 0.201. The same measure for TCCCGTGCAGTGGGAGAGA: 0.177. TCCCGAGGAGTGTTCGAGA came in with a TetR repression strength of 0.224.

As to TCCCTTGGAGTCGGCGAGA, the TetR repression strength was determined as 0.0727. Next, TCCCTAGTAGTTGCGGAGA: 0.322; TCCCTAATAGTCCTCGAGA: 0.385. As for TCCCAACTAGTCGAAGAGA, the TetR repression strength stood at 0.267. As to TCCCCGTCAGTGCGAGAGA, the TetR repression strength came to 0.69. The sequence TCCCGGTTAGTTCGAGAGA yielded a TetR repression strength of 0.0821.

For TCCCGCTCAGTGCCAGAGA, the TetR repression strength was found to be 0.801. The same measure for TCCCGACTAGTAACTGAGA: 0.613; for TCCCGTTAAGTTTCTGAGA: 0.302; for TCCCTTCTAGTCCGTGAGA: 0.468. For TCCCGTTAAGTTGCTGAGA, the TetR repression strength is 0.517. As for TCCCAGTGAGTCGCAGAGA, the TetR repression strength stood at 0.0941. As for TCCCTCTCAGTTAGAGAGA, the TetR repression strength is 0.726. Turning to TCCCAGCGAGTACGTGAGA, the TetR repression strength was found to be 0.134.

TCCCATCGAGTACTGGAGA had a TetR repression strength of 1.02. Next, TCCCCAATAGTAGTCGAGA: 0.459; TCCCATTAAGTGAACGAGA: 0.253; TCCCCTTCAGTAGCGGAGA: 0.344. Take TCCCTCGTAGTGAGTGAGA: the TetR repression strength came out at 0.507.

Regarding TCCCTTCCAGTATCAGAGA, the TetR repression strength came out at 0.0836. Take TCCCTGTCAGTAATCGAGA: the TetR repression strength was 0.535. The same measure for TCCCTGTTAGTGGTCGAGA: 0.187. The same measure for TCCCGCTCAGTGATAGAGA: 0.742; for TCCCACCAAGTGTTCGAGA: 0.311; for TCCCCGCCAGTCTAGGAGA: 0.681. Sequence TCCCAAAGAGTGGAGGAGA yielded a TetR repression strength of 0.388. The sequence TCCCCTTTAGTGCCTGAGA displayed a TetR repression strength of 0.523. On to TCCCGCAGAGTATGTGAGA, for which the TetR repression strength came out at 0.171.

TCCCGGTCAGTCTGCGAGA yielded a TetR repression strength of 0.194. With TCCCGTCTAGTACTCGAGA, the TetR repression strength was determined as 0.262. TCCCAGCGAGTGACGGAGA had a TetR repression strength of 0.207. With TCCCGGCTAGTACGGGAGA, the TetR repression strength was 0.244. TCCCCTCGAGTGATTGAGA: the TetR repression strength worked out at 0.244. Next, TCCCCTCTAGTGGCCGAGA: 0.17; TCCCAGCTAGTGAGAGAGA: 0.36. TCCCTGATAGTGATCGAGA displayed a TetR repression strength of 0.362.

Take TCCCTTCAAGTTCTGGAGA: the TetR repression strength was 1.03.

The sequence TCCCGATCAGTGACTGAGA yielded a TetR repression strength of 0.427. Next, TCCCAATGAGTTCAGGAGA: 0.243.

Regarding TCCCGGACAGTGTAGGAGA, the TetR repression strength is 0.295. The same measure for TCCCGTGGAGTACTAGAGA: 0.229. Next, TCCCATCCAGTGATAGAGA: 0.626; TCCCTAATAGTGCTTGAGA: 1.01.

TCCCGGAAAGTCTAGGAGA: the TetR repression strength was determined as 0.216. As to TCCCGCGAAGTTGGTGAGA, the TetR repression strength came to 0.202. The same measure for TCCCCAAGAGTTTGGGAGA: 0.217; for TCCCATGAAGTGTGTGAGA: 0.127. In turn, TCCCCTATAGTGCTAGAGA displayed a TetR repression strength of 0.285. The same measure for TCCCTATCAGTTTTTGAGA: 0.472; for TCCCTTTAAGTAAGTGAGA: 0.247; for TCCCTGGGAGTTTAGGAGA: 0.302. Next, TCCCGGAAAGTCTCGGAGA: 0.107; TCCCGAGTAGTAGGGGAGA: 0.0701; TCCCTCGAAGTGGGGGAGA: 0.0994. Next, TCCCGTCTAGTGCGTGAGA: 0.0665.

Sequence TCCCTAGTAGTTGTTGAGA came in with a TetR repression strength of 0.308. Next, TCCCGCCGAGTCGTCGAGA: 1.24; TCCCCTTCAGTCCCAGAGA: 1.12; TCCCTATAAGTGAGTGAGA: 0.693.

In turn, TCCCGTGGAGTGCCTGAGA yielded a TetR repression strength of 0.0904. Sequence TCCCCGAGAGTGCCAGAGA returned a TetR repression strength of 0.411. The same measure for TCCCCGCGAGTAGGAGAGA: 0.405.
